Compound activity: PubChem BioAssay, University of Kansas High Throughput Screening Laboratory
Shown is part of a subset that was picked to be rich in hits.
mHTT-CaM PPI inh = mutant huntingtin-calmodulin interaction inhibitors – biochemical, AlphaScreen, primary screen; AlphaScreen His-mHTT/GST-CaM binding, luminescence; P42858; AID 1671202, 2021; inhibition, % at 15 µM; hit rate 3.6% among 190,000
Target sequence (P42858 whole entry, looked up, change not shown): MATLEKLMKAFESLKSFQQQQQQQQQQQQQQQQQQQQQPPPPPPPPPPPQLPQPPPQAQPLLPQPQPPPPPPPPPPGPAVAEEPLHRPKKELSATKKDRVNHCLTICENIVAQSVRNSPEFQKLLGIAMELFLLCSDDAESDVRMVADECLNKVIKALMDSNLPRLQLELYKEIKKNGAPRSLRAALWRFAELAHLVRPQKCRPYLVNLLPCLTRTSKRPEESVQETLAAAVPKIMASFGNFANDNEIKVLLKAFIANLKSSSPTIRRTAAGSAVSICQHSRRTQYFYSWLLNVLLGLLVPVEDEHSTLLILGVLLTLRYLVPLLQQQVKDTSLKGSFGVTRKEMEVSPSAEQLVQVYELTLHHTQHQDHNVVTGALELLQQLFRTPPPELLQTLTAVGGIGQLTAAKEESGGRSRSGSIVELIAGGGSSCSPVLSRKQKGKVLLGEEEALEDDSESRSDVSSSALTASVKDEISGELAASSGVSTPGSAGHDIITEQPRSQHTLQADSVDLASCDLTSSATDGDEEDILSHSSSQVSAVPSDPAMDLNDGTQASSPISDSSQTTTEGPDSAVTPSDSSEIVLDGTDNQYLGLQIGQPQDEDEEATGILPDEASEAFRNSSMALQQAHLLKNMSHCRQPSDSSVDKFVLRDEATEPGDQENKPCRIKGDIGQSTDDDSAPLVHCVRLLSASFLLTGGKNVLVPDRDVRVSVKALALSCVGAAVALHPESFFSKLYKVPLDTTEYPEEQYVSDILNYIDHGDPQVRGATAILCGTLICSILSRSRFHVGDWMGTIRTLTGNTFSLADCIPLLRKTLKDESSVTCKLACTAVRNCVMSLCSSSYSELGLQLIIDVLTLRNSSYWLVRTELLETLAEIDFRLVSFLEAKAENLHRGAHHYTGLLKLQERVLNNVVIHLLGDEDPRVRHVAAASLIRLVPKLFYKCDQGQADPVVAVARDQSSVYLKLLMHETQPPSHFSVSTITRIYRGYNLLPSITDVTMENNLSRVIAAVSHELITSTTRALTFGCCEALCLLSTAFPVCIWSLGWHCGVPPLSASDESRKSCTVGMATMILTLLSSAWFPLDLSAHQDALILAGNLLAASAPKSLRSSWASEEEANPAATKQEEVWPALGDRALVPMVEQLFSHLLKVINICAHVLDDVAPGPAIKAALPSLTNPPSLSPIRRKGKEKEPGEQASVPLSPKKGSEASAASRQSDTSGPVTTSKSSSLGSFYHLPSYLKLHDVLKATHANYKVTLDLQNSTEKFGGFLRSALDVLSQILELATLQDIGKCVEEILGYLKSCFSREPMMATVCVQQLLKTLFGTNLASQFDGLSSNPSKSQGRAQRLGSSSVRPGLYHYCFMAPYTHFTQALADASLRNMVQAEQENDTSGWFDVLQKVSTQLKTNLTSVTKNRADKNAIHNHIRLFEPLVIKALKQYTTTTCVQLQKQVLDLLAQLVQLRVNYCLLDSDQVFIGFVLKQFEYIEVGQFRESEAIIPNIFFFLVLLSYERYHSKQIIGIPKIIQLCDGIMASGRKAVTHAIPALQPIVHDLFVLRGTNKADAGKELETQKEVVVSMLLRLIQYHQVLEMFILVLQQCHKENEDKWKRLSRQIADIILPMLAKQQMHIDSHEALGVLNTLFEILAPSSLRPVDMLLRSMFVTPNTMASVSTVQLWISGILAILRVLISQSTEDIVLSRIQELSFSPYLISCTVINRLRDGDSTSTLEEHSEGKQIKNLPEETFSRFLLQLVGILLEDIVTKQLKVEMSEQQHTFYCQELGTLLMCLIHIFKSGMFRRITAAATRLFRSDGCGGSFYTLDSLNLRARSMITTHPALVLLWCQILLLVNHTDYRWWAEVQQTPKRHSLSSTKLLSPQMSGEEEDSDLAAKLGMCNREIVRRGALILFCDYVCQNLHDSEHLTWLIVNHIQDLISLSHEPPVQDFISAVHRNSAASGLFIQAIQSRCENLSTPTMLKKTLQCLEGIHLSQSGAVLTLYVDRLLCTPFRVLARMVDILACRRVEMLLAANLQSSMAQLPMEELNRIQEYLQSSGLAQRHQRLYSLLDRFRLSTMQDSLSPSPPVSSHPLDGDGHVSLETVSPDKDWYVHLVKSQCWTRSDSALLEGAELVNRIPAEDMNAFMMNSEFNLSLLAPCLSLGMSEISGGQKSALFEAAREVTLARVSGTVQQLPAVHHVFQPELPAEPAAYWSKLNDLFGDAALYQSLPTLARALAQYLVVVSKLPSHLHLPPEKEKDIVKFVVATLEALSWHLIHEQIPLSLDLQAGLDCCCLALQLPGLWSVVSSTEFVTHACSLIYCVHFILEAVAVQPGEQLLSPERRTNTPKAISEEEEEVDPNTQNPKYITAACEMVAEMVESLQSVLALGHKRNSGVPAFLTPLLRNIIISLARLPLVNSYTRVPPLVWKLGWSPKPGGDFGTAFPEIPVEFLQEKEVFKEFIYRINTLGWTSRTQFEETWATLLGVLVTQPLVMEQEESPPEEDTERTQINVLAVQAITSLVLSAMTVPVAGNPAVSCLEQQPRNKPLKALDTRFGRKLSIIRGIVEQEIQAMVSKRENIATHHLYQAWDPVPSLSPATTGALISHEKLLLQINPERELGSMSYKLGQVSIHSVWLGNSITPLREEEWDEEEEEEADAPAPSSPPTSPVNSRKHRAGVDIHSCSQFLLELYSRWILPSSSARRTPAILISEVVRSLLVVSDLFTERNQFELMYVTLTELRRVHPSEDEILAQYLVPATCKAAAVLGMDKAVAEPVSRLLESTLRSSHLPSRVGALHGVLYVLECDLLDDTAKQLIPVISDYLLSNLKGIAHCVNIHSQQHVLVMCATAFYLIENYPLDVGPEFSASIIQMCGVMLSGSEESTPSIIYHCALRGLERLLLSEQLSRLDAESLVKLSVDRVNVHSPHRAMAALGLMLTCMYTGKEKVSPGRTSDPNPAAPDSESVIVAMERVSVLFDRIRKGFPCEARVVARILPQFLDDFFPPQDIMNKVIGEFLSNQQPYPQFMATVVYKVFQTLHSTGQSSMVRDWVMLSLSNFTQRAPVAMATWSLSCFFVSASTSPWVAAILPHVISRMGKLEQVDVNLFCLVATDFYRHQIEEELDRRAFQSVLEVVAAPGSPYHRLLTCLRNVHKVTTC
Pf apPOL block = Pf-apPOL inhibitors, biochemical, fluorescence | inhibition, % at 10 µM | Plasmodium falciparum apicoplast DNA polymerase (apPOL) | Recombinant Pf-apPOL, molecular beacon fluorescence, 1.5 h | hit rate 0.25% among 210,000
Hits are given with their value; i = inactive; nt = no result shown. Cut-off read from the data, not from the text of the source: active = inhibition above about 50%; inactive = the rest.

SMILES | mHTT-CaM PPI inh | Pf apPOL block
CC1(C)CC(=O)C2=C(C1)c1c(ccc3ncccc13)NC2c1ccccc1 (centres undefined) | i | i
O=C(c1c[nH]c2ccccc12)N1CCC2(CC1)NC(=O)N(Cc1ccccc1Cl)C2=O | 98 | i
Cc1ccnc(Nc2nc(-c3ccccc3)cs2)c1 | i | i
Cc1nc2ccccc2n1CC(O)COc1ccc(C(=O)c2ccccc2)cc1 (centres undefined) | i | i
Cc1ccnc(NC(=O)c2cc(I)ccc2Cl)c1 | i | i
COc1ccc2[nH]cc(CCN3CC(C(=O)Nc4ccc(Cl)cc4)CC3=O)c2c1 (centres undefined) | i | i
N#C/C(=C\c1ccc(-c2ccc(Cl)cc2)o1)c1nn(CCO)c(N)c1C#N | 54 | i
COc1ccccc1C1(CNC(=O)COc2ccccc2F)CCOCC1 | i | i
CCOC(=O)Oc1c(Cl)cc2oc(=O)sc2c1Cl | 77.0 | i
CCn1c2ccccc2c2cc(C3C(C#N)=C(N)Oc4n[nH]c(COC)c43)ccc21 (centres undefined) | 65 | i
O=C1S/C(=C\c2ccc(O)c([N+](=O)[O-])c2)C(=O)N1c1ccccc1 | i | i
CC1CC(C)CN(C(=O)c2cc3cc4ccc(Cl)cc4nc3o2)C1 (centres undefined) | i | i
Cn1nc(C(=O)NCc2ccc(F)cc2)c2c1CCN(C(=O)C1CCCC1)C2 | 77.2 | i
Cc1ccc(OCC(=O)Nc2nnc(C3CC(=O)N(c4ccccc4)C3)o2)cc1 (centres undefined) | i | i
CCSc1ccsc1C1C(C#N)=C(N)N(c2ccc([N+](=O)[O-])cc2)C2=C1C(=O)CCC2 (centres undefined) | 51 | i
Cc1nc(SCc2cccc(CSc3n[nH]c(C)n3)c2)n[nH]1 | i | i
CCN(CC)C1C(=O)Nc2ccc(Cl)cc2C1c1ccccc1 (centres undefined) | 95 | i
O=[N+]([O-])c1ccc(NN=C2CCCCCC2c2ccccc2)c([N+](=O)[O-])c1 (centres undefined) | nt | i
CCCCN(Cc1ccccc1)Cc1cc(OC)c(OC)cc1[N+](=O)[O-] | i | i
COCc1nn(CC2CC2)c2c1CN(C(=O)c1ccccc1OC)CC2 | i | i
OCCN(CCO)c1nc(N2CCCCC2)c2nc(N(CCO)CCO)nc(N3CCCCC3)c2n1 | nt | 61
Cc1n[nH]c(C)c1Sc1ccccc1N=Cc1ccccc1O | i | i
O=C(NC(Nc1ccc([N+](=O)[O-])cc1[N+](=O)[O-])C(Cl)(Cl)Cl)c1cccnc1 (centres undefined) | i | i
CC(C)c1nc2c(c(=O)n1CC(=O)Nc1cccc(F)c1)CCN(Cc1ccccc1)C2 | 83.8 | i
Brc1csc(CN2CCc3nc(N4CCCC4)ncc3C2)c1 | 99.1 | i
SMILES | mHTT-CaM PPI inh | Pf apPOL block
CCn1cc2c(c1-c1ccccc1)c(=O)n(C)c(=O)n2C | i | i
Oc1ccc(COCc2ccccc2)c2cccnc12 | 99 | i
Cc1sc2ccn(Cc3ccc(F)cc3)c(=O)c2c1C(=O)N1CCCCCC1 | 64 | i
COc1ccc(C2CC(C(F)(F)F)n3nc(C(=O)Nc4cccnc4)cc3N2)cc1 (centres undefined) | i | 54.7
OC(C#CC(O)(c1ccccc1)c1ccccc1)c1cccnc1 (centres undefined) | i | i
COc1ccc(-n2c(C)ccc2C)c(N)c1 | 54 | i
Cc1ccc(N2CCC(NS(=O)(=O)c3cccc(F)c3)C2=O)cc1 (centres undefined) | i | i
Cc1cccc(C2=NN(c3ccccc3)[C@@H](C(=O)N3CCOC3=O)[C@@H]2c2ccccc2)c1 | i | i
CCOC(=O)Cn1cnc2c(-c3cc(C)ccc3C)csc2c1=O | i | i
Cc1ccc(Nc2nc(-c3ccccc3)cs2)cc1Cl | 54 | i
Cc1ccc(OCCCCN2CCOCC2)cc1 | i | i
CCCC1(CO)CCCN1C(=O)Cc1ccsc1 (centres undefined) | i | i
C=CCc1ccccc1OCC(O)CN1CCN(C)CC1 (centres undefined) | i | i
O=C(Nc1nnc(-c2ccco2)o1)c1c[nH]c2ccccc12 | 72 | i
O=C(C1CC1)N1CCc2cc(S(=O)(=O)Nc3ccc(F)c(F)c3)ccc21 | i | i
OCCOCCNc1ncnc2c1c(-c1ccccc1)cn2-c1cccc(Cl)c1 | 54 | i
Cc1ccnc(NC(=O)CSc2ccccn2)c1 | nt | i
Cc1ccc(N(C(=O)c2cccs2)C(=O)N2CCCCC2)cc1 | i | i
CN1C(=CC=C2C(=O)Oc3ccccc3C2=O)C(C)(C)c2ccccc21 | i | i
CC12CCCCC1=NC(c1ccc([N+](=O)[O-])cc1)N2O (centres undefined) | i | i
O=C(c1ccco1)N1CCCC2(CC(c3cccc(Cl)c3)=CO2)C1 (centres undefined) | 90 | i
O=[N+]([O-])c1ccc(C=Nc2ccc(S(=O)(=O)Nc3nccs3)cc2)cc1 | 62 | i
COc1ccc(OC)c(NC(=O)C2CN(S(=O)(=O)C3CC3)CC23CCCCC3)c1 (centres undefined) | i | i
O=C(Nc1cc(Cl)ccc1O)c1cccc(S(=O)(=O)N2CCCC2)c1 | 51 | i
CC(C)N(C)C(=O)c1ccccc1N1CCC(NC(=O)c2ccc(F)cc2F)CC1 | i | i
SMILES | mHTT-CaM PPI inh | Pf apPOL block
Cn1c(N2CCC(C(=O)NCc3ccccc3)CC2)cc(=O)n(C)c1=O | i | i
Oc1ccc(Cl)cc1C1=NC2(CCNCC2)NC(c2ccccc2O)C1 (centres undefined) | 100.3 | i
O=C(C=Cc1ccc2c(c1)OCCCO2)c1cc([N+](=O)[O-])ccc1O | i | i
O=C(NCc1ccc(F)cc1Cl)c1cc(=O)[nH]c2ccccc12 | i | i
C=CCSc1nnc2c(n1)OC(c1ccc3c(c1)OCO3)N(C(C)=O)c1ccccc1-2 (centres undefined) | i | i
N#Cc1ccc(NC(=O)CCCn2cnc([N+](=O)[O-])n2)cc1 | i | i
C1=Nc2ccccc2-c2ccccc2N1 | i | i
O=C(Nc1cccc(-c2ccc(N3CCCCC3)nn2)c1)c1ccccc1[N+](=O)[O-] | i | i
COc1cccc(C2CC(=O)Nc3n[nH]c(-c4ccc(Cl)cc4)c32)c1 (centres undefined) | i | i
Fc1ccc(C2C3=C(Nc4ncnn42)c2ccccc2OC3c2cccc(F)c2)cc1 (centres undefined) | i | i
CCc1cc(C2CCCN2C(=O)c2cc(C)on2)on1 (centres undefined) | i | i
COc1ccc(C2Oc3ccc(Cl)cc3C3CC(c4ccco4)=NN32)cc1OC (centres undefined) | 60 | i
CCCC(=O)N(c1ccccc1)C1CC(C)Nc2ccccc21 (centres undefined) | 54.2 | i
COc1ccc(N=C2NC(=O)/C(=C\c3ccco3)S2)cc1 | i | i
COCCNC(=O)c1nn(-c2ccccc2OC)c(=O)c2ccccc12 | i | i
CC1CCc2c(sc(NC(=O)c3cc(-c4ccc5c(c4)OCO5)on3)c2C(N)=O)C1 (centres undefined) | i | i
COc1cccc(-c2nc(C3CCN(C(=O)c4cccc(N(C)C)c4)CC3)no2)c1 | 53 | i
